Compound activity: PubChem BioAssay, National Center for Advancing Translational Sciences (NCATS)
This is a sample that favours compounds with a hit; in the whole collection about 12% have one here.
BAZ2B block: inhibitors of human BAZ2B bromodomain | Q9UIF8 | 4.4% of 360,000 active | AlphaScreen BAZ2B-H3K14Ac peptide displacement | AID 504333 | Potency, µM (highest dose often 114 µM), for the others: at the highest dose activity change, negative = inhibition, most hits filed as inhibitors; further: on the % scale 0 is the no-effect control and ±100 the full control effect; nearly all actives have a fitted effect of over 60% in size
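AlphaScreen displacement of biotin-H3(5-23)K14Ac peptide (50 nM final) from BAZ2B (50 nM final) in PBS pH 7.4, 0.01% Tween-20; complex preformed 30 min RT, then compounds (top 110 uM) 30 min RT, beads 20 min dark.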
HP1b binding inh: blocks HP1-beta chromodomain binding to methylated histone tails. P83916. AlphaScreen HP1-beta / biotin-H3K9me3 peptide binding. Potency, µM (series often up to 114 µM), for the others: top-dose activity change, negative = inhibition, actives largely listed as inhibitors. 0.56% of 390,000 active; further: nearly all actives have a fitted effect of over 70% in size
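HP1-beta protein (50 nM final) preincubated 30 min at room temperature with biotinylated H3(1-18)K9me3 peptide (50 nM) in PBS pH 7.4, 0.01% Tween-20, then compound added for 30 min. AlphaScreen streptavidin donor/nickel chelate acceptor beads (10 ug/mL final), 30 min dark, luminescence read.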
G9a block: inhibitors of human histone lysine methyltransferase G9a; Q96KQ7; G9a H3K9 monomethylation, AlphaScreen, 2 h; Potency, µM (doses to about 102 µM), for the others: at the top dose activity, negative = inhibition, actives largely listed as inhibitors; 8.8% of 350,000 active; AID 504332; further: on the % scale 0 is the no-effect control and ±100 the full control effect; nearly all actives have a fitted effect of over 75% in size
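Signal arises when biotinylated H3K9 peptide, once monomethylated, bridges streptavidin donor and antibody-captured acceptor beads. Enzyme at 20 nM was preincubated 15 min with test compounds; peptide 500 nM and SAM 20 uM then reacted for 2 h.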
L3MBTL1 block: blocks human L3MBTL1 | Q9Y468 | AlphaScreen L3MBTL1–H3K9me1 peptide binding | Potency, µM (titrated, usually from 57.1 µM), without a hit: at the top dose activity, negative = inhibition, usual class: inhibitors | 0.66% of 230,000 active; further: on the % scale 0 is the no-effect control and ±100 the full control effect; nearly all actives have a fitted effect of over 60% in size
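L3MBTL1 (50 nM) pre-complexed 30 min with biotinylated H3(1-15)K9me1 peptide (75 nM), then compounds added for 30 min at room temperature; AlphaScreen streptavidin donor/nickel chelate acceptor beads (10 ug/mL final) read after 30 min dark incubation.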
Sfp PPTase inh: inhibitors of Bacillus subtilis Sfp phosphopantetheinyl transferase; AID 1490; Potency, µM, inactives show largest response in the series, negative = inhibition, actives largely listed as inhibitors; Q9F4F7; Biochemical Sfp PPTase activity, qHTS; 3.5% of 310,000 active;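 further: the enzyme is Sfp with the accession as filed and its product quenches rhodamine fluorescence; 0% = enzyme reaction without inhibitor and -100% = no enzyme wells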
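Fluorescence-quenching assay: 15 nM Sfp-PPTase preincubated 15 min at room temperature with compound, then 5 uM rhodamine-CoA and 12.5 uM BHQ-2-labelled YbbR peptide added. Fluorescence (ex 525/em 598 nm) read at start and after 30 min; difference gives rate.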
JMJD2A Tudor: blocks the human JMJD2A Tudor domain | AlphaScreen JMJD2A-Tudor / H3K4me3 peptide binding | Potency, µM (top dose mostly 114 µM), inactives show at the highest dose activity change, negative = inhibition, most hits filed as inhibitors | 4.4% of 390,000 active | AID 504339; further: on the % scale 0 is the no-effect control and ±100 the full control effect; nearly all actives have a fitted effect of over 50% in size
Target sequence (O75164 whole entry, looked up, the tested form may be a part): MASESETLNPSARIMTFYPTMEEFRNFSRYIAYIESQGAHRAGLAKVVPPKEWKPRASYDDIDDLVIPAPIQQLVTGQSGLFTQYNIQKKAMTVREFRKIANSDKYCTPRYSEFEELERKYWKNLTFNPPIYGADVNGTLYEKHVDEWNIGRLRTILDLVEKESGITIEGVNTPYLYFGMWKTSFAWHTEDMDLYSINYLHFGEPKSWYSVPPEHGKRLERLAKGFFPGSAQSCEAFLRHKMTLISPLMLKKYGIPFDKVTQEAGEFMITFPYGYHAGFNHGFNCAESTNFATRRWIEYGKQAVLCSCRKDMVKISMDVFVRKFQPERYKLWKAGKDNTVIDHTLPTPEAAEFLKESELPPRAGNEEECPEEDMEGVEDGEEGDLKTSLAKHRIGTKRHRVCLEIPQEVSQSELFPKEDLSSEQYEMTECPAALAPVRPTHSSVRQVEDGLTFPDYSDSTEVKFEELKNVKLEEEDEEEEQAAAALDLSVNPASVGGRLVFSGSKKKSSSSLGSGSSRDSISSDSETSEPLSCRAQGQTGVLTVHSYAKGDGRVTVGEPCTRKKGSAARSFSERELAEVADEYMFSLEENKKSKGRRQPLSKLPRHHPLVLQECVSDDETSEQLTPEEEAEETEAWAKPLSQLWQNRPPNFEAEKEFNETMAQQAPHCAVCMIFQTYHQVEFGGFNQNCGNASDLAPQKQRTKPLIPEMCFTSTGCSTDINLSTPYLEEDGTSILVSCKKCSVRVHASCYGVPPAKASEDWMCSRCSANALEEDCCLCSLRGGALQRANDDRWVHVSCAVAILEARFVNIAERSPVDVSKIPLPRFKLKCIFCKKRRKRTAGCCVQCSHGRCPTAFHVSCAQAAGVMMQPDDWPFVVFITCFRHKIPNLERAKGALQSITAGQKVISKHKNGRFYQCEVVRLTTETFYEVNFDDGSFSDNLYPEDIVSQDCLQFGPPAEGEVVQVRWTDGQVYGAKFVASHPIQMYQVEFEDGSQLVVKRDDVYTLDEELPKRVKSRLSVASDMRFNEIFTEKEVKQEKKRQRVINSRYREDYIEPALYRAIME
An asterisk follows results filed as active; ? = inconclusive; / = no result shown; [ ] = another dose, or the depositor's remark. The call rests on the fitted dose curve; in most records, active means well fitted curve in the direction sought with a large enough effect; inconclusive means small, poorly fitted or top-dose-only effect, or another doubt; inactive means no such curve, though single readings can be large; an effect the other way counts as inactive or inconclusive. Potency means the concentration at half of the fitted maximal effect.

SMILES	BAZ2B block	HP1b binding inh	G9a block	L3MBTL1 block	Sfp PPTase inh	JMJD2A Tudor
Cc1ccc(-n2cc(-c3ccccc3)[nH]c2=O)cc1F	2%	34%	?	-7%	5%	-27%
CN(C)c1ccc(C(=O)NCC2CCCO2)cc1 (centres undefined)	-2%	47%	?	1%	-3%	-17%
CC(/C=C/c1ccco1)=N/NC(=O)CNc1ccccc1C	-38%	-3%	-6%[59 µM]	/	50µM*	-27%
O=C(O)CSc1nnc(NC(=O)c2ccc3c(c2)OCO3)s1	-38%	35%	-25%	30%	15%	-10%
C[C@H](NC(N)=O)C(=O)Nc1ccc(N2CCOCC2)c(S(=O)(=O)Nc2ccc(Cl)cc2)c1	?	?	1µM*	1%	/	?
CCc1nnc(NS(=O)(=O)c2ccc(N/C=C\C(=O)c3ccc(C)cc3)cc2)s1	?	19%	-32%[59 µM]	-6%	7%	?
CCN(CCCNC(=O)CCc1nc(-c2ccc(C)cc2)no1)c1cccc(C)c1	?	?	45µM*	-23%	13%	-26%[11.4 µM]
CCN(C(=O)c1cnc(N2CCOCC2)c2ccccc12)c1cc(C)ccc1C	1%	25%[57 µM]	9%[59 µM]	/	/	-8%
O=C(Nc1ccncc1)c1cccc(S(=O)(=O)N2CCN(c3ccc(F)cc3)CC2)c1	?	-23%	?	-14%	/	?
C[N+](C)(C)CC/C=C1/c2ccccc2CSc2ccccc21	79µM*	43%	?	-3%	3%	50µM*
CCCCc1nc2c(c3c1C[C@H](C)OC3)CN(C(=O)c1cc(I)ccc1F)CC2	/	/	/	/	12%	/
Cc1cc(C)c(-c2cc(NC(=O)COC(=O)c3ccc(NC(=O)CC#N)cc3)n(-c3ccccc3)n2)cc1C	1%	6%	?	-11%	/	-19%
COc1ccc(C)cc1-n1c(-c2ccncc2)n[nH]c1=S	1%	41%	?	10%	-5%	20µM*
COc1cc(OC)c(NC(=O)C(C)n2c(=O)cc(-c3ccccc3)c3c(C)nn(C)c32)cc1Cl (centres undefined)	?	-5%	2%[59 µM]	/	/	-30%
c1ccc(CCNc2ccccc2)cc1	56µM*	/	?	?	15%	/
CN(C)Cc1ccccc1-c1ccc2ncnc(NC3CC3)c2c1	/	/	/	/	-8%	/
COc1ccccc1CNc1ncnc2ccc(-c3ccoc3)cc12	/	/	-37%[0.501 µM]	/	-1%	/
CCc1ccc2c(c1)c(=O)c(S(=O)(=O)c1ccc(Cl)cc1)cn2CC	56µM*	21%	2%[59 µM]	/	/	-17%
N#Cc1ccc(-c2csc(NNC(=O)c3ccccc3)n2)cc1	1%	17%	/	1%	-10%	-31%
Cc1ccccc1-c1nc(CN2CCC(C(=O)NCc3ccc(F)cc3)CC2)c(C)o1	?	19%	-35%[59 µM]	/	/	-29%
COC(=O)CN(Cc1ccco1)S(=O)(=O)c1ccccc1	-7%	0%	-21%[59 µM]	-5%	56µM*	-14%
CN(C)c1ccc(Nc2ncnc3sc4c(c23)CCCC4)cc1	32µM*	22µM*	?	/	/	25µM*
COc1ccc2cc1Oc1ccc(cc1)CC1c3c(cc(OC)c4c3Oc3cc5c(cc3O4)CCNC5C2)CCN1C (centres undefined)	6.3µM*	?	?	/	?	11µM*
O=S(=O)(NCCc1csc2nc(-c3ccc(F)cc3)nn12)c1ccc(Oc2ccccc2)cc1	2%	38%	4%[59 µM]	/	/	5%
Nc1ccc2c(c1)Cc1cc(N)c(Br)cc1-2	/	?	/	/	/	50µM*
SMILES	BAZ2B block	HP1b binding inh	G9a block	L3MBTL1 block	Sfp PPTase inh	JMJD2A Tudor
O=C1c2ccccc2-c2onc3c(Oc4ccccc4)cc(O)c1c23	35µM*	/	?	/	-12%	/
COc1ccc(N2CCN(C(=O)c3ccc(CS(=O)c4cccc(C)c4)o3)CC2)cc1 (centres undefined)	?	22%	56µM*	/	2%	-22%
Cc1cc(C)n2nc(C(=O)NNC(=O)c3ccc(Cl)cc3)nc2n1	89µM*	29%	?	/	?	-20%
O=C(O)c1ccccc1NS(=O)(=O)c1ccc(NN=Cc2ccccc2F)c([N+](=O)[O-])c1	/	50µM*	/	-21%	/	20µM*
Cc1c(Cl)cccc1-n1nc(C)c2c(C(=O)NCc3ccccc3)cc(C3CC3)nc21	8%[57.1 µM]	23%	?	/	/	-10%
Cc1cc(/C=C2/C(=N)N3C(c4ccccc4)=CSC3=NC2=O)c(C)n1-c1ccc(Cl)cc1	/	13%	/	/	/	-10%
Cc1ccc(NC(=O)CCCN2C(=O)c3cccc4cccc(c34)C2=O)cc1	0%	0%	46%[59 µM]	-3%	-24%	79µM*
CCCCCCCCCCCCCC/C(C(=O)O)=C(\C)C(=O)O	/	/	/	/	-15%	/
Cc1ccccc1NC(=O)Cn1c(O)c(N=NC(=O)c2ccccc2O)c2ccccc21	63µM*	16%	?	-8%	-29%	-32%
Cc1ccc(OCc2n[nH]c(=S)n2C2CCCCC2)cc1	-34%	-11%	1.1µM*	/	9%	56µM*
Cc1ccc(S(=O)(=O)Cc2ccc(C(=O)N3CCN(c4cc(C)ccc4C)CC3)o2)cc1	56µM*	0%	-30%	-10%	5%	?
C#CCOc1ccc(/C=C2/C(=O)ON=C2C)cc1Cl	-4%	-5%	35µM*	/	?	13µM*
CN1CCC(N(C)C(=S)NCCc2ccccc2)CC1	0%	16%	?	-14%	18%	-20%
S=c1sc2c(Cl)ncnc2n1-c1ccccc1	-23%	26%	45µM*	/	5%	1%
COc1cc(NC(=O)c2ccc3c(c2)S(=O)(=O)N=C2CCCCCN23)cc(OC)c1	11%	-4%	50µM*	1%	/	-20%
COc1ccc2c(c1)CCCC21NC(=O)N(CC(=O)NC(=O)NCc2ccccc2)C1=O (centres undefined)	-19%	26%	-1%	-5%	4%	-11%
Cc1ccc(NC(=S)N=Nc2c(O)[nH]c3ccccc23)cc1	/	10%	35%	-9%	2%	-22%
O=c1cnc2cnc(N3CCOCC3)nc2n1CCc1ccccc1	/	/	12%[0.501 µM]	/	17%	/
